Screening data deposited in PubChem BioAssay by National Center for Advancing Translational Sciences (NCATS).
JMJD2A Tudor: JMJD2A Tudor domain (human) inhibition; O75164; AlphaScreen JMJD2A-Tudor / H3K4me3 peptide binding; 390,000 tested, 4.4% active; Potency, µM (top dose mostly 114 µM), most hits filed as inhibitors; AID 504339; further: nearly all actives have a fitted effect of over 50% in size
PI5P4Ka inh: PI5P4K alpha (human) kinase inhibition. P48426. PI5P4Kalpha enzyme, ADP-Glo luminescence, 60 min; hits give low values. max response, %. 330,000 tested, 1.2% active; active means max response of -50% or lower; inconclusive means between -30% and -50%; inactive means -30% or higher; further: value at the top dose of about 77 µM
Target sequence (P48426 whole entry, looked up): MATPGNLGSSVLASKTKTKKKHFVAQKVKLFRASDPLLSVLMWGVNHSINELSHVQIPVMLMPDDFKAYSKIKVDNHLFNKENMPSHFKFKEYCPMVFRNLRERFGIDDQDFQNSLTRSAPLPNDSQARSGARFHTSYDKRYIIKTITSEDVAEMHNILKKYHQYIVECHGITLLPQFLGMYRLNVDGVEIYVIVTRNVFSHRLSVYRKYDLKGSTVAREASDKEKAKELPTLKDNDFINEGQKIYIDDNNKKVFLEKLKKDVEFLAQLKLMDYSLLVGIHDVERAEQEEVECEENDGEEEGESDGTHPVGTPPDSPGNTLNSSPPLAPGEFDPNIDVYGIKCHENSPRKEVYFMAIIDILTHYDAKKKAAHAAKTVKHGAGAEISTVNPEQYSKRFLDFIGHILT
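ADP-Glo luminescence end-point after a 60 min room-temperature kinase reaction. PI5P4Kalpha and substrate in HEPES pH 7.4 buffer with EGTA, 0.1% CHAPS and 5% DMSO; ATP at 5 microM final.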
PLK1 PBD inh: inhibitors of human PLK1 polo-box domain binding; Plk1 PBD binding of FITC phosphopeptide, fluorescence polarization; P53350; 360,000 tested, 2.8% active; Potency, µM, most hits filed as inhibitors; further: series mostly up to about 57 µM; nearly all actives have a fitted effect of over 65% in size
BAZ2B inh: inhibitors of human BAZ2B bromodomain | Q9UIF8 | AlphaScreen BAZ2B-H3K14Ac peptide displacement | Potency, µM (doses to about 114 µM), hits mostly inhibitors | 360,000 tested, 4.4% active | AID 504333; further: nearly all actives have a fitted effect of over 60% in size
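Complex of BAZ2B and biotin-H3K14Ac (50 nM apiece) forms over 30 min at RT, then faces library compounds up to 110 uM for another 30 min; AlphaScreen beads added, 20 min dark incubation, luminescence read.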
KAT2A inh: inhibitors of human GCN5L2 histone acetyltransferase. Potency, µM (series often up to 58.9 µM), most hits filed as inhibitors. GCN5L2 HAT assay, ThioGlo1 CoA-SH fluorescence. 390,000 tested, 0.21% active
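Compounds, pin-transferred from DMSO stocks, meet 20nM GCN5L2 for 15 min before the reaction begins with H3(1-25) peptide (75uM) and acetyl-CoA (70uM). Thiol-reactive ThioGlo1 reports CoA release over 20 min at room temperature.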
HP1b binding inh: blocks HP1-beta chromodomain binding to methylated histone tails; P83916; Potency, µM (series often up to 114 µM), usual class: inhibitors; AlphaScreen HP1-beta / biotin-H3K9me3 peptide binding; 390,000 tested, 0.56% active; AID 540317; further: nearly all actives have a fitted effect of over 70% in size
Target sequence (P83916 whole entry, looked up): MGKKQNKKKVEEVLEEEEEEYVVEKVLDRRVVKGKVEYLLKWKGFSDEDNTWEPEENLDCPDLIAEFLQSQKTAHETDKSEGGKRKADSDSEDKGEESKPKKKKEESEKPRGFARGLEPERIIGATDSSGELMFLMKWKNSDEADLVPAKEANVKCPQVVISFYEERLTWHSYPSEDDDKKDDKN
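Compound inhibition of the preformed complex between 50 nM HP1-beta and 50 nM biotinylated H3K9me3 peptide was read by AlphaScreen. Buffer was PBS pH 7.4 with 0.01% Tween-20. Incubations ran 30 min at room temperature, with 10 ug/mL donor/acceptor beads.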
Each line names hits and unclear results; the compound was inactive in the other large screens; ! = not confirmed by another sample. Rows were chosen to be rich in hits. Some 7% of all compounds tested hit in one or more screens of this group. Unless noted, the call rests on the fitted dose curve; in most records, active means well fitted curve in the direction sought with a large enough effect; inconclusive means small, poorly fitted or top-dose-only effect, or another doubt; inactive means no such curve, though single readings can be large; an effect the other way counts as inactive or inconclusive.

Cc1cccc(N2CCN(CCc3ccccc3)CC2)c1C	BAZ2B inh inconclusive
COc1cc(/C=C(/C)[N+](=O)[O-])ccc1OCc1ccccc1Cl	PLK1 PBD inh 2.38µM, BAZ2B inh inconclusive
O=C(c1ccccc1)c1cn(CC(=O)N2CCOCC2)c2ccccc12	PI5P4Ka inh inconclusive, PLK1 PBD inh 23.8µM
Cc1cc(C)cc(N2C(=O)NC(=O)/C(=C\c3cccn3-c3ccc(Cl)cc3)C2=O)c1	PI5P4Ka inh inconclusive, PLK1 PBD inh 1.19µM
O=C(O)c1ccccc1-c1c2cc(Br)c(=O)cc-2oc2[c]([Hg])c(O)c(Br)cc12	KAT2A inh 3.16µM! (no result: JMJD2A Tudor, PI5P4Ka inh, PLK1 PBD inh, BAZ2B inh, HP1b binding inh)
Cc1ccc(N2CCN(CCc3ccccc3)CC2)cc1	JMJD2A Tudor inconclusive, BAZ2B inh 50.1µM (no result: PI5P4Ka inh)
Cn1c(O)c(/C=C2\C=Nc3ccccc32)c(=O)n(C)c1=O	none
O=[N+]([O-])c1ccc(O[C@@H]2O[C@H](CO)[C@@H](O)[C@H](O)[C@H]2F)c([N+](=O)[O-])c1	none (no result: JMJD2A Tudor, PI5P4Ka inh, PLK1 PBD inh, BAZ2B inh, HP1b binding inh)
O=c1[nH]c(=O)n(-c2ccccc2)c(O)c1/C=C1/C(c2ccccc2)=Nc2ccccc21	JMJD2A Tudor inconclusive, PLK1 PBD inh 11µM, BAZ2B inh inconclusive
O=C1Nc2ccccc2C2(CCN(CCc3ccc(C(F)(F)F)cc3)CC2)O1	none (no result: JMJD2A Tudor, PI5P4Ka inh, PLK1 PBD inh, BAZ2B inh, HP1b binding inh)
CCC(=O)OC1(c2ccccc2)C(C)CN(C)CC1C (stereo unspecified)	none
COc1ccc(Cn2c(O)c(/C=N/NC(=O)c3ccccc3)c(=O)[nH]c2=O)cc1	JMJD2A Tudor 79.4µM, PI5P4Ka inh inconclusive, BAZ2B inh 50.1µM
CN1C(=O)/C(=C/c2cccn2-c2ccc3ccccc3c2)C(=O)NC1=S	JMJD2A Tudor inconclusive, PI5P4Ka inh -77.8, PLK1 PBD inh 0.532µM, BAZ2B inh 44.7µM
CCCC1(CCO)C(=O)NC(=S)NC1=O	JMJD2A Tudor 20µM (no result: BAZ2B inh, KAT2A inh)
O=C(NC1CCCCCC1)c1ccc[nH]c1=S	JMJD2A Tudor 5.01µM, PI5P4Ka inh inconclusive, HP1b binding inh inconclusive
COc1cc2c(cc1OC)[C@@H]1C(=O)c3ccc4c(c3O[C@@H]1CO2)C[C@H](C(C)C)O4	JMJD2A Tudor inconclusive, BAZ2B inh inconclusive
CC#C[C@]1(O)CC[C@H]2C3C=C(C)C4=CC(=O)C=C[C@]4(C)[C@H]3[C@@H](O)C[C@@]21C (stereo partly specified)	none (no result: JMJD2A Tudor, PI5P4Ka inh, PLK1 PBD inh, BAZ2B inh, HP1b binding inh)
Cc1ccc(CNCc2c(C(=O)O)n(Cc3ccccc3C)c3cc(C)ccc23)cc1	none (no result: PI5P4Ka inh, PLK1 PBD inh)
O=C(O)c1cc[c]([Hg][Cl])cc1	JMJD2A Tudor 0.891µM, PI5P4Ka inh -57.7, PLK1 PBD inh 0.238µM, BAZ2B inh 1.26µM, KAT2A inh 0.251µM, HP1b binding inh inconclusive
O=C1NC(=O)C(=Cc2ccc(Oc3ccc([N+](=O)[O-])cc3)cc2)C(=O)N1	JMJD2A Tudor 56.2µM, PI5P4Ka inh -57.6, PLK1 PBD inh 2.99µM
O=C(N/N=C/c1c(O)n(CCc2ccccc2)c(=O)[nH]c1=O)c1ccccc1O	JMJD2A Tudor inconclusive, PI5P4Ka inh -74.7, KAT2A inh inconclusive
Cc1cc(C)cc(N2C(=O)NC(=O)/C(=C\c3cccn3-c3ccccc3)C2=O)c1	PLK1 PBD inh 2.12µM
O=c1[nH]c(=O)n(-c2cccc(F)c2)c(O)c1/C=C1\C=Nc2ccccc21	PLK1 PBD inh inconclusive
O=c1[nH]c(=O)n(Cc2ccccc2)c(O)c1C=NCCCO	none
Cc1ccc(-n2nc3ccc(NC(=O)COc4ccccc4C)cc3n2)cc1	none (no result: PI5P4Ka inh, PLK1 PBD inh)
C=C1C(O)C2OC3(CCC(/C=C/C(C)C4CC(C)=CC5(OC(CC(C)(O)C(=O)O)CCC5O)O4)O3)CCC2OC1C(O)CC(C)C1OC2(CCCCO2)CCC1C (stereo unspecified)	none (no result: JMJD2A Tudor, PI5P4Ka inh, PLK1 PBD inh, BAZ2B inh, HP1b binding inh)
CCOc1ccc(N=Cc2c(O)n(Cc3ccccc3)c(=S)[nH]c2=O)cc1	none
O=C(N/N=C/c1c(O)n(-c2cccc3ccccc23)c(=O)[nH]c1=O)c1ccncc1	JMJD2A Tudor 50.1µM, BAZ2B inh 79.4µM
CCn1c(O)c(/C=N/NC(=O)c2ccccc2)c(=O)[nH]c1=S	JMJD2A Tudor 56.2µM, PI5P4Ka inh inconclusive, BAZ2B inh 39.8µM
CCN(c1ccc(C(O)(C(=O)OC)C(F)(F)F)cc1)S(=O)(=O)c1ccccc1 (stereo unspecified)	PLK1 PBD inh 26.7µM
Cc1cccc(N2C(=O)/C(=C/N3CCN(C(=O)c4ccco4)CC3)C(=O)NC2=S)c1	PI5P4Ka inh inconclusive, PLK1 PBD inh inconclusive
CC(C)c1ccc(N2C(=O)NC(=O)/C(=C\C=C\c3ccco3)C2=O)cc1	JMJD2A Tudor inconclusive, PI5P4Ka inh -69.2, PLK1 PBD inh inconclusive, KAT2A inh inconclusive
COC(=O)C1=Nc2ccccc2/C1=C\c1c(O)n(C)c(=O)n(C)c1=O	PI5P4Ka inh -70, PLK1 PBD inh 4.7µM
O=C(Nc1ccccc1)c1c(O)[nH]c(=S)[nH]c1=O	JMJD2A Tudor inconclusive (no result: BAZ2B inh, KAT2A inh)
CC(C)(O)[C@@H]1C2OC(=O)[C@@H]1[C@]1(O)C[C@H]3O[C@]34C(=O)O[C@H]2[C@]14C (tested in a mixture with another compound)	none (no result: JMJD2A Tudor, PI5P4Ka inh, PLK1 PBD inh, BAZ2B inh, HP1b binding inh)
NC(N)=Nc1ccc2[nH]c3c(c2c1)C[C@@]1(O)[C@H]2Cc4ccc(O)c5c4[C@@]1(CCN2CC1CC1)[C@H]3O5	JMJD2A Tudor 3.55µM, PI5P4Ka inh inconclusive, PLK1 PBD inh 0.947µM, BAZ2B inh 25.1µM, KAT2A inh 3.55µM, HP1b binding inh inconclusive
CC(C)[C@@]1(NC(=O)[C@@H]2C=C3c4cccc5[nH]cc(c45)C[C@H]3N(C)C2)O[C@@]2(O)[C@@H]3CCCN3C(=O)[C@H](Cc3ccccc3)N2C1=O	none (no result: JMJD2A Tudor, PI5P4Ka inh, PLK1 PBD inh, HP1b binding inh)
COC(=O)C1=Nc2ccccc2/C1=C\c1c(O)n(-c2ccc(Br)cc2)c(=O)[nH]c1=O	JMJD2A Tudor inconclusive, PI5P4Ka inh -102, PLK1 PBD inh 1.7µM, BAZ2B inh 56µM
Cc1ccc2cc3c(ccc4ccccc43)c3c2c1CC3	none (no result: JMJD2A Tudor, PI5P4Ka inh, PLK1 PBD inh, BAZ2B inh, HP1b binding inh)
O=C1NC(=O)C(=Cc2cc([N+](=O)[O-])ccc2N2CCCCC2)C(=O)N1	none
